Laboratory results: PubChem BioAssay AID1159580 (chemical genetic matrix, 2015)
Among all 5,500 compounds or so, about 2,000 (36%) were called active. Another 18% or so got no clear call; they are omitted. Rule as the data show it: active = normalized growth mostly below about 0.91 (no sharp cut-off); inconclusive = no clear call, values can overlap the other calls; inactive = mostly above about 0.92. The list shows a part of the results.

Test: chemical genetic growth profiling, strain panel (AID 1159580);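 also: tested at 20 µM; growth read once vehicle control cultures reached saturation at 30 °C; 1 = growth at the plate median or of vehicle wells; lower values mean less growth of the strain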
Conditions: S. cerevisiae deletion strains, growth OD

Measured: normalized growth

CCCCN1CCC(n2c(=O)[nH]c3ccccc32)CC1
inactive: locus YAL040C, strain CLN3, hits give low values 1.01 | locus YCL061C, strain MRC1 (second series), hits give low values 1.01 | locus YDR363W, strain ESC2, hits give low values 1.02 | locus YER002W, strain NOP16, hits give low values 0.994 | locus YGR229C, strain SMI1, hits give low values 1.01 | locus YJR075W, strain HOC1, hits give low values 1.02 | locus YMR263W, strain SAP30, hits give low values 1 | locus YNL153C, strain GIM3, hits give low values 0.952 | locus YNL175C, strain NOP13, hits give low values 1.01 | locus YNL197C, strain WHI3, hits give low values 1.03 | locus YNL224C, strain SQS1, hits give low values 0.988 | locus YOR083W, strain WHI5 (second series), hits give low values 1.01
